# According to PubChem BioAssay (EPA / NIEHS):
# Where “and” joins values, the source holds several entries; their conditions need not be identical. Identical values can stand only once. Inconclusive results are not listed. Calls of active or inactive are those of the source. The calls were made as follows, unless noted: active = hit-call score of the fitted dose curve at least 0.9, where 1 is the maximum; inactive = score below 0.9.
# Assays:
# [1] = molecular target: Paired box protein Pax-6 (Homo sapiens) (UniProt P26367); assay: ATG_Pax6_CIS: Attagene CIS-FACTORIAL HepG2 Assay for human Paired Box 6 (PAX6) (AID 2282956); conditions: HepG2 CIS-FACTORIAL PAX6 reporter transcription, RNA readout; actives raise or lower the signal
# Paired box protein Pax-6 (Homo sapiens), sequence (P26367 whole entry, looked up): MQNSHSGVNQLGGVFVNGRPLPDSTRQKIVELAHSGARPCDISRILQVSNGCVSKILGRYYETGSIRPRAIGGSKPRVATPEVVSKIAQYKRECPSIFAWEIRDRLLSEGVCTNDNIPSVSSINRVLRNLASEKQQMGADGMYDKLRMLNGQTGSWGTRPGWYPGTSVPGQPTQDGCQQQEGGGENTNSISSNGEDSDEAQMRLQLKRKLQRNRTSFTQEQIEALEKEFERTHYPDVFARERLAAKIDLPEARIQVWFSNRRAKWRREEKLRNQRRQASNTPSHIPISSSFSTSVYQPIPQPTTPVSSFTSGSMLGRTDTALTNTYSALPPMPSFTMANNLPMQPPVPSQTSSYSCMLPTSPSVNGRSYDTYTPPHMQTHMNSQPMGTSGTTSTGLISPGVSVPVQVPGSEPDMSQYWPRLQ
# In short: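 Read-out is reporter transcript level, measured by RT-PCR with fluorescent primer extension and capillary electrophoresis after 24 h dosing of transfected HepG2 cells. Activity in either direction fitted relative to DMSO control.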
# [2] = ATG_PXRE_CIS: Attagene CIS-FACTORIAL HepG2 Assay for human Pregnane X Receptor Element (PXRE) (AID 2282957); conditions: HepG2 Attagene CIS-FACTORIAL PXRE reporter, mRNA; actives raise or lower the signal
# In short: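 After a 24 h chemical incubation, total RNA from transfected HepG2 cells was reverse-transcribed and reporter cDNA amplified, FAM-labeled, HpaI-digested and sized by capillary electrophoresis. DMSO served as baseline for bidirectional curve fitting.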
# [3] = ATG_RORE_CIS: Attagene CIS-FACTORIAL HepG2 Assay for human RAR-related Orphan Receptor Element (RORE) (AID 2282959); conditions: HepG2 Attagene cis-factorial RORE reporter, mRNA; actives raise or lower the signal
# In short: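 RORE reporter transcripts reflecting endogenous factor activity were read after 24 h compound exposure of transfected HepG2 cells, using reverse transcription, PCR, fluorescent labelling and capillary electrophoresis sizing. Gain or loss fitted against DMSO.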
# [4] = molecular target: Transcription factor Sp1 (Homo sapiens) (UniProt P08047); assay: ATG_Sp1_CIS: Attagene CIS-FACTORIAL HepG2 Assay for human Specificity Protein 1 (Sp1) (AID 2282961); conditions: HepG2 Sp1 cis-reporter transcription, actives raise or lower the signal
# Transcription factor Sp1 (Homo sapiens), sequence (P08047 whole entry, looked up): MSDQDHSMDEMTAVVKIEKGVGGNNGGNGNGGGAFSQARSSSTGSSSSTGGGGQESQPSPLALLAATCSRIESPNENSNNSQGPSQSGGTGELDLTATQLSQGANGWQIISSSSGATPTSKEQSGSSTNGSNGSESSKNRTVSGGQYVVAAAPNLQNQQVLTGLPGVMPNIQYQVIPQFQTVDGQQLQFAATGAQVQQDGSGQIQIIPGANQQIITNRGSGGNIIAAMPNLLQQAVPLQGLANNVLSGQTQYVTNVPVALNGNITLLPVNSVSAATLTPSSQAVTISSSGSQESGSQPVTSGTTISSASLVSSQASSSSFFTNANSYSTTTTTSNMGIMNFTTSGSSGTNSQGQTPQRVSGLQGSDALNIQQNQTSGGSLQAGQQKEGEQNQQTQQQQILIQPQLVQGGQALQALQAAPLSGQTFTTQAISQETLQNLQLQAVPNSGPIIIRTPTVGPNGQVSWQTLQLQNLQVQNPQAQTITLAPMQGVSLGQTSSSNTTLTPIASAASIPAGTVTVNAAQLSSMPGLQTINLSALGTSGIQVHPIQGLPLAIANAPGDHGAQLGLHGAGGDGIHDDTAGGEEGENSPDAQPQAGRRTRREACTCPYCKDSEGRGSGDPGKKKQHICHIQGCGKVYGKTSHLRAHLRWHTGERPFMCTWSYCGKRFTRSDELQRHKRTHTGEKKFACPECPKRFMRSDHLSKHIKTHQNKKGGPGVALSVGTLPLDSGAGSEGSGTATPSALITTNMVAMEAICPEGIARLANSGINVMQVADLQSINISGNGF
# In short: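 Read-out is reporter transcript level, measured by RT-PCR and fluorescent capillary electrophoresis after 24 h chemical treatment. System: transiently transfected HepG2 cells reporting endogenous transcription factor activity; gain or loss fitted against DMSO baseline.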
# [5] = ATG_SREBP_CIS: Attagene CIS-FACTORIAL HepG2 Assay for human Sterol Regulatory Element Binding (SREBP) (AID 2282962); conditions: HepG2 Attagene cis-factorial SREBP reporter, mRNA; actives raise or lower the signal
# In short: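 Endogenous SREBP activity read as cis-element-driven reporter transcript in transiently transfected HepG2, 24 h post-dosing; quantified via RT-PCR plus capillary electrophoresis of fluorescent fragments. Gain or loss of signal fitted relative to DMSO baseline.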
# [6] = molecular target: Signal transducer and activator of transcription 3 (Homo sapiens) (UniProt P40763); assay: ATG_STAT3_CIS: Attagene CIS-FACTORIAL HepG2 Assay for human Signal Transducer and Activator of Transcription 3 (STAT3) (AID 2282963); conditions: HepG2, Attagene cis-factorial STAT3 reporter transcription; actives raise or lower the signal
# Signal transducer and activator of transcription 3 (Homo sapiens), sequence (P40763 whole entry, looked up): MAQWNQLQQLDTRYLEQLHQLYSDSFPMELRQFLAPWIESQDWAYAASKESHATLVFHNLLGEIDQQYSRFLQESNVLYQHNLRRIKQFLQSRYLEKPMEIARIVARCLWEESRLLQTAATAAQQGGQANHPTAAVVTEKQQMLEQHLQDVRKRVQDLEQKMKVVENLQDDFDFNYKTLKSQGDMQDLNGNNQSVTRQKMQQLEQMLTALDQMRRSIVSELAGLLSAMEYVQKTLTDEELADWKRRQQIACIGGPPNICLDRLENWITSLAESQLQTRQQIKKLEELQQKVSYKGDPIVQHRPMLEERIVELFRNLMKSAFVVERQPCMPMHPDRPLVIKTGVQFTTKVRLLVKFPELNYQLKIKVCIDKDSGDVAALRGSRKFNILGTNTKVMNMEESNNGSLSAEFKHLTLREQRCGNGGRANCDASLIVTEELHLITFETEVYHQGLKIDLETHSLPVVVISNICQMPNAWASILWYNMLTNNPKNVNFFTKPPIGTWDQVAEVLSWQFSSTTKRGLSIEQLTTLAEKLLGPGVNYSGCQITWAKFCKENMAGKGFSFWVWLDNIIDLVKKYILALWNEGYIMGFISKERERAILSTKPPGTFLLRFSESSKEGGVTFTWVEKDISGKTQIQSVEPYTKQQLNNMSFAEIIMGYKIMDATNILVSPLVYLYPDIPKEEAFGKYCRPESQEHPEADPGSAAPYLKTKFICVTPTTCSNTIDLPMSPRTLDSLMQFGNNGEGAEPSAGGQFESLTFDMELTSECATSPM
# In short: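 Cis-factorial format: endogenous transcription factors in HepG2 drive transfected reporter units. After 24 h treatment, reporter RNA was reverse-transcribed, amplified, FAM-labelled and HpaI-digested before CE analysis; activity scored in both directions against DMSO.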
# [7] = ATG_TA_CIS: Attagene CIS-FACTORIAL HepG2 Assay for human TA Basal Promoter (AID 2282964); conditions: HepG2 Attagene CIS-factorial TA basal promoter reporter; actives raise or lower the signal
# In short: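 HepG2 cells transiently transfected with multiplexed cis-promoter reporter units, dosed 24 h. Reporter mRNA measured by RT-PCR, 6-FAM labelling, HpaI digestion and capillary electrophoresis; bidirectional fit versus DMSO baseline, serving as background control.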
# [8] = ATG_TCF_b_cat_CIS: Attagene CIS-FACTORIAL HepG2 Assay for human T-Cell-Factor with beta-catenin (TCF/b-cat) (AID 2282965); conditions: HepG2 TCF/beta-catenin cis-reporter transcription, actives raise or lower the signal
# In short: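 Endogenous TCF/LEF activity read as reporter transcript level via RT-PCR and capillary electrophoresis fluorescence in transfected HepG2, 24 h exposure; gain or loss of signal fitted against DMSO controls.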
# [9] = ATG_TAL_CIS: Attagene CIS-FACTORIAL HepG2 Assay for human TAL Basal Promoter (AID 2282966); conditions: HepG2 Attagene cis-factorial TAL promoter reporter; actives raise or lower the signal;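 also: background control endpoint measuring basal TAL promoter reporter mRNA not a specific factor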
# In short: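 Basal-promoter background-control endpoint from a multiplexed HepG2 reporter panel. Cells were exposed 24 h, then reporter mRNA was read by RT-PCR/CE fluorescence and fitted in both directions relative to DMSO.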
# [10] = ATG_TGFb_CIS: Attagene CIS-FACTORIAL HepG2 Assay for human Transforming Growth Factor (TGF) (AID 2282967); conditions: HepG2 Attagene CIS TGFb reporter, mRNA transcription; actives raise or lower the signal
# In short: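 HepG2 cells transiently transfected with cis-promoter-driven multiplexed reporter units; 24 h compound exposure. Reporter mRNA measured by RT-PCR, 6-FAM labeling, HpaI digestion and capillary electrophoresis; bidirectional fit versus DMSO baseline.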
# [11] = molecular target: Estrogen receptor (Homo sapiens) (UniProt P03372); assay: ATG_ERa_TRANS: Attagene TRANS-FACTORIAL HepG2 Assay for human Estrogen Receptor alpha (ERa) (AID 2282970; active = hit-call score of the fitted dose curve at least 0.9, where 1 is the maximum); conditions: HepG2 Attagene TRANS ERa GAL4 reporter, mRNA
# Estrogen receptor (Homo sapiens), sequence (P03372 whole entry, looked up, the tested form may be a part): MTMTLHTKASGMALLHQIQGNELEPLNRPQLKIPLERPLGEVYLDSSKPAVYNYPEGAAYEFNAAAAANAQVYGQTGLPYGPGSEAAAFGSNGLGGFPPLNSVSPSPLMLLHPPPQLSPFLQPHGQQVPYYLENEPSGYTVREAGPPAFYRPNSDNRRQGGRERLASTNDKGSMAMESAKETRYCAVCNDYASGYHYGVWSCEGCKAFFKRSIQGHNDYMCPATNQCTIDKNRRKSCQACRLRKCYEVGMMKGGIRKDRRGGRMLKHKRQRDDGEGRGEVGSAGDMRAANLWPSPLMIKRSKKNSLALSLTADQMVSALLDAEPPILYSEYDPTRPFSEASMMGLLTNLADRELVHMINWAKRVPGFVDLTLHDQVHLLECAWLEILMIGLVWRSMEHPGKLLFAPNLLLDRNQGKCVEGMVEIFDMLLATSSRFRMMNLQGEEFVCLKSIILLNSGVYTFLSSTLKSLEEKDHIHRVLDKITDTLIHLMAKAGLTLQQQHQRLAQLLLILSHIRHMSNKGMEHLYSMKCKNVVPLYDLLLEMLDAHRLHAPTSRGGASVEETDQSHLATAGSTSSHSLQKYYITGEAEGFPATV
# In short: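 Gal4-fusion ERa transactivation, measured as reporter transcript level in transiently transfected HepG2 cells. Exposure 24 h; RT-PCR plus capillary electrophoresis with fluorescence detection.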
# [12] = molecular target: X-box-binding protein 1 (Homo sapiens) (UniProt P17861); assay: ATG_Xbp1_CIS: Attagene CIS-FACTORIAL HepG2 Assay for human X-box Binding Protein 1 (XBP1) (AID 2282972); conditions: HepG2 XBP1 cis-element reporter, Attagene multiplex; actives raise or lower the signal
# X-box-binding protein 1 (Homo sapiens), sequence (P17861 whole entry, looked up): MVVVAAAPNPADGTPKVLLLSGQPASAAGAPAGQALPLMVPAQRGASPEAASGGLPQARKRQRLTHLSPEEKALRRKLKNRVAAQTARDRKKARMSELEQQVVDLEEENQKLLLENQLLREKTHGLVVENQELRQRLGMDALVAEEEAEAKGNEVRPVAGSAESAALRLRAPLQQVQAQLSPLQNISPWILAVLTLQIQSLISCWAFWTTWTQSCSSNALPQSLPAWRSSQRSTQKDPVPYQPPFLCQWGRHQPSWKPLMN
# In short: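 Reporter transcripts were quantified by RT-PCR with fluorescent primer extension and capillary electrophoresis after 24 h chemical exposure. Cells: transiently transfected HepG2 carrying cis-regulated reporter constructs; data fitted bidirectionally relative to DMSO.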
# [13] = ATG_M_19_TRANS: Attagene TRANS-FACTORIAL HepG2 Assay for M19 Transcription Factor (Internal Marker) (AID 2282974; active = hit-call score of the fitted dose curve at least 0.9, where 1 is the maximum); conditions: HepG2 Attagene TRANS-FACTORIAL M19 internal marker reporter
# In short: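 Background-control readout: after 24 h chemical exposure of transfected HepG2 carrying GAL4-driven reporter units, RNA was reverse-transcribed, amplified, fluorescently labeled and sized by capillary electrophoresis; gain-of-signal fit against DMSO.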
# [14] = ATG_PBREM_CIS: Attagene CIS-FACTORIAL HepG2 Assay for human Phenobarbital-responsive Enhancer Module (PBREM) (AID 2282955); conditions: HepG2 PBREM cis-reporter, Attagene multiplexed transcription; actives raise or lower the signal
# In short: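 Endogenous transcription factor activity was read from reporter transcripts in transiently transfected human HepG2 liver cells after 24 h dosing. RT-PCR products were fluorescently labelled, HpaI-cut and sized by capillary electrophoresis; activity fitted bidirectionally against DMSO baseline.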
# [15] = ATG_PPRE_CIS: Attagene CIS-FACTORIAL HepG2 Assay for human Peroxisome Proliferator-activated Response Element (PPRE) (AID 2282958); conditions: HepG2 PPRE cis-element reporter, Attagene transcription factor profiling; actives raise or lower the signal
# In short: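 Endogenous PPRE-driven transcription is measured in HepG2 cells carrying transfected multi-reporter constructs. Reporter transcripts are quantified by RT-PCR, HpaI digestion and capillary electrophoresis 24 h after dosing. DMSO baseline, bidirectional fit.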
# [16] = molecular target: Nuclear receptor subfamily 1 group I member 3 (Homo sapiens) (UniProt Q14994); assay: ATG_CAR_TRANS: Attagene TRANS-FACTORIAL HepG2 Assay for human Constitutive Androstane Receptor (CAR) (AID 2282969; active = hit-call score of the fitted dose curve at least 0.9, where 1 is the maximum;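 also: activators raise reporter mRNA above DMSO so AC50 marks induction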); conditions: HepG2 Attagene TRANS-FACTORIAL CAR reporter
# Nuclear receptor subfamily 1 group I member 3 (Homo sapiens), sequence (Q14994 whole entry, looked up, the tested form may be a part): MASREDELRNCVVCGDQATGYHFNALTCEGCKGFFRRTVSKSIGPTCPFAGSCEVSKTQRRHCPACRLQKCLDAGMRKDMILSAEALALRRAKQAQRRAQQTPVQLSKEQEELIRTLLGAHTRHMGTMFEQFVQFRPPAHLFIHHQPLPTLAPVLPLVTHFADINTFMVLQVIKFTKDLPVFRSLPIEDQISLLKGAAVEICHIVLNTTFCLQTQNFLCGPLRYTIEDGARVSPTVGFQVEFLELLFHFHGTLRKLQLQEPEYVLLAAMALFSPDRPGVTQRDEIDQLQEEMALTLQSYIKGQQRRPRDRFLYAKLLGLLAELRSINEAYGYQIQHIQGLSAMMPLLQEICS
# In short: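 Signal is reporter mRNA induction relative to DMSO, measured 24 h after dosing by RT-PCR with fluorescent primer extension and capillary electrophoresis. Human HepG2 liver cells carried transiently transfected chimeric NR-Gal4/GAL4-UAS reporter constructs.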
# [17] = molecular target: Steroid hormone receptor ERR1 (Homo sapiens) (UniProt P11474); assay: ATG_ERRa_TRANS: Attagene TRANS-FACTORIAL HepG2 Assay for human Estrogen-Related Receptor alpha (ERRa) (AID 2282971; active = hit-call score of the fitted dose curve at least 0.9, where 1 is the maximum); conditions: HepG2 Attagene TRANS reporter, ERRa transactivation
# Steroid hormone receptor ERR1 (Homo sapiens), sequence (P11474 whole entry, looked up, the tested form may be a part): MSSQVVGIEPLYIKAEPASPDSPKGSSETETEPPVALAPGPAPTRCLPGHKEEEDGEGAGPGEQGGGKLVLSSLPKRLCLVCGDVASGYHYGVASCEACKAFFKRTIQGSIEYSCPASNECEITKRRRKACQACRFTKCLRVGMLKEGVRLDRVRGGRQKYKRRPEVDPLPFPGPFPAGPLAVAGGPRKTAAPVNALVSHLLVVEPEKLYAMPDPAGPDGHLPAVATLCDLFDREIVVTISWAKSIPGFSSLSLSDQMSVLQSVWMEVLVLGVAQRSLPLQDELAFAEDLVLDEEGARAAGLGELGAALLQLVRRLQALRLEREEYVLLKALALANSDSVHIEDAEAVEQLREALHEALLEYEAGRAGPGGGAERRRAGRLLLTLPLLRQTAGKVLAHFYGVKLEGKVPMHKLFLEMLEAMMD
# In short: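 HepG2 cells transiently transfected with GAL4-UAS reporter units and chimeric NR-Gal4 constructs; after 24 hour compound incubation, reporter mRNA quantified by RT-PCR, fluorescent labelling and capillary electrophoresis, gain of signal versus DMSO.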
# [18] = ATG_VDRE_CIS: Attagene CIS-FACTORIAL HepG2 Assay for human Vitamin D Receptor Element (VDRE) (AID 2282968); conditions: HepG2 VDRE cis-reporter transcription, actives raise or lower the signal
# In short: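 Measures endogenous factor activity through cis-element-driven reporter transcripts in transiently transfected HepG2. Cells are treated 24 h; reporter mRNA is quantified by RT-PCR and capillary electrophoresis; fitting is bidirectional.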
# [19] = molecular target: Androgen receptor (Homo sapiens) (UniProt P10275); assay: ATG_AR_TRANS: Attagene TRANS-FACTORIAL HepG2 Assay for human Androgen Receptor (AR) (AID 2282973; active = hit-call score of the fitted dose curve at least 0.9, where 1 is the maximum); conditions: HepG2 Attagene TRANS-FACTORIAL AR reporter transcription
# Androgen receptor (Homo sapiens), sequence (P10275 whole entry, looked up, the tested form may be a part): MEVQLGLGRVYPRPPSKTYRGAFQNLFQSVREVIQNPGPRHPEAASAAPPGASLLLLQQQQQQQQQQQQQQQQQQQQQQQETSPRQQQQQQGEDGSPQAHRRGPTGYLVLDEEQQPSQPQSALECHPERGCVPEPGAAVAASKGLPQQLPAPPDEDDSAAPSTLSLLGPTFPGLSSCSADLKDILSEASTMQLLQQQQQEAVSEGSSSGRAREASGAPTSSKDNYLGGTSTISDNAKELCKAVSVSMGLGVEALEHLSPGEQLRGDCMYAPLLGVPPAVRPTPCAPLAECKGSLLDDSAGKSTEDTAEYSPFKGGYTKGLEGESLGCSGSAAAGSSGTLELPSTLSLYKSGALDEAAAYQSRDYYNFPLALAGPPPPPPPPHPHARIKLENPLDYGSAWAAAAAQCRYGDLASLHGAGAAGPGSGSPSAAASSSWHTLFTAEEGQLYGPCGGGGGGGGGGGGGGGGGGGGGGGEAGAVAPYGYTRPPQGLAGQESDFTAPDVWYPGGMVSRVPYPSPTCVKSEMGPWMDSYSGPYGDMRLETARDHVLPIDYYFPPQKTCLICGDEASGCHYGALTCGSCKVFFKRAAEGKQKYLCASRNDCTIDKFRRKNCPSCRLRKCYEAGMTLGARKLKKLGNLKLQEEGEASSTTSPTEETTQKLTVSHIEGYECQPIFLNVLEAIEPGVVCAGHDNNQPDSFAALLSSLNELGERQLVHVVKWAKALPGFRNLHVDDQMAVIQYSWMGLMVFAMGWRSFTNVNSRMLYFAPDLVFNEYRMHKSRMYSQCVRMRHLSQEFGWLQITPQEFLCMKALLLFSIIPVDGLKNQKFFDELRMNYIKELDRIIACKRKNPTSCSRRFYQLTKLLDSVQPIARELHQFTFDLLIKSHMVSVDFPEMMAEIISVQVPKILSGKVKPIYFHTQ
# In short: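 HepG2 cells transiently transfected with AR-Gal4 chimera and GAL4-UAS reporter units; chemical exposure 24 h. Reporter mRNA quantified by RT-PCR with fluorescent labelling and capillary electrophoresis; gain-of-signal fitted against DMSO.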
smiles,measurement,setting,value
O=C(O)c1nc(Cl)ccc1Cl,outcome,[1],inactive
same,outcome,[2],inactive
same,outcome,[3],inactive
same,outcome,[4],inactive
same,outcome,[5],inactive
same,outcome,[6],inactive
same,outcome,[7],inactive
same,outcome,[8],inactive
same,outcome,[9],inactive
same,outcome,[10],inactive
same,outcome,[11],inactive
same,outcome,[12],inactive
same,outcome,[13],inactive
COc1cnc(OC)n2nc(NS(=O)(=O)c3c(OCC(F)F)cccc3C(F)(F)F)nc12,outcome,[14],inactive
same,outcome,[1],inactive
same,AC50,[2],22 µM (active) and 16.4 µM (active)
same,outcome,[15],inactive
same,outcome,[3],inactive
same,outcome,[4],inactive
same,outcome,[5],inactive
same,outcome,[6],inactive
same,outcome,[7],inactive
same,outcome,[8],inactive
same,outcome,[9],inactive
same,outcome,[10],inactive
same,outcome,[16],inactive
same,outcome,[11],inactive
same,outcome,[17],inactive
same,outcome,[12],inactive
same,outcome,[13],inactive
CC(Oc1ccc(Cl)cc1Cl)C(=O)O (stereo unspecified),outcome,[1],inactive
same,AC50,[2],79.7 µM (active)
same,outcome,[3],inactive
same,outcome,[4],inactive
same,outcome,[5],inactive
same,outcome,[6],inactive
same,outcome,[7],inactive
same,outcome,[8],inactive
same,outcome,[9],inactive
same,outcome,[10],inactive
same,outcome,[18],inactive
same,outcome,[12],inactive
same,outcome,[13],inactive
COC(=O)C=C(C)OP(=O)(OC)OC,outcome,[14],inactive
same,outcome,[1],inactive
same,outcome,[2],inactive
same,outcome,[15],inactive
same,outcome,[3],inactive
same,outcome,[4],inactive
same,outcome,[5],inactive
same,outcome,[6],inactive
same,outcome,[7],inactive
same,outcome,[8],inactive
same,outcome,[9],inactive
same,outcome,[10],inactive
same,outcome,[18],inactive
same,outcome,[16],inactive
same,outcome,[11],inactive
same,outcome,[17],inactive
same,outcome,[12],inactive
same,outcome,[13],inactive
Cc1c(F)c(F)c(COC(=O)C2C(/C=C(\Cl)C(F)(F)F)C2(C)C)c(F)c1F (stereo unspecified),outcome,[1],inactive
same,AC50,[2],13.8 µM (active)
same,outcome,[15],inactive
same,outcome,[4],inactive
same,outcome,[5],inactive
same,outcome,[6],inactive
same,outcome,[7],inactive
same,outcome,[8],inactive
same,outcome,[9],inactive
same,outcome,[10],inactive
same,AC50,[18],18 µM (active)
same,AC50,[11],50 µM (active)
same,outcome,[12],inactive
CCOP(=S)(OCC)SCn1c(=O)oc2cc(Cl)ccc21,AC50,[14],7.17 µM (active)
same,outcome,[1],inactive
same,AC50,[2],2.21 µM (active)
same,outcome,[3],inactive
same,outcome,[4],inactive
same,outcome,[5],inactive
same,outcome,[6],inactive
same,outcome,[7],inactive
same,outcome,[8],inactive
same,outcome,[9],inactive
same,outcome,[10],inactive
same,AC50,[18],13.8 µM (active)
same,outcome,[16],inactive
same,AC50,[11],29.9 µM (active)
same,outcome,[12],inactive
same,outcome,[13],inactive
Cc1ccc(-c2c(Cl)nc(C#N)n2S(=O)(=O)N(C)C)cc1,AC50,[14],11.9 µM (active)
same,outcome,[1],inactive
same,AC50,[2],3.08 µM (active)
same,AC50,[15],11.9 µM (active)
same,AC50,[3],16.3 µM (active)
same,AC50,[4],11.9 µM (active)
same,outcome,[5],inactive
same,outcome,[6],inactive
same,outcome,[7],inactive
same,outcome,[8],inactive
same,outcome,[9],inactive
same,outcome,[10],inactive
same,AC50,[18],11.9 µM (active)
same,outcome,[11],inactive
same,AC50,[12],8.26 µM (active)
same,outcome,[19],inactive
